Data: PubChem BioAssay (NCI)
The panel holds about 83,000 compounds, 20% with a hit somewhere; the sample as a whole holds those more often.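 Step 1: grow cells in 96-well plates. Step 2: add test compound at a single concentration. Step 3: incubate 48 h. Step 4: record percent growth.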 Unmarked numbers belong to inactive results. Calls of active or inactive are those of the source. How the source made its calls: active means growth percent below 10; inactive means the rest.

Experiments:
Experiment in all cases: NCI-60 one-dose screen, 48 h (100 = growth as untreated, 0 = no growth, -100 = all killed)
Conditions in all cases: 10 µM unless noted
T-47D breast = tested on: T-47D breast
MDA-MB-435 melanoma = tested on: MDA-MB-435 melanoma
SW-620 colon = tested on: SW-620 colon
MCF7 breast = tested on: MCF7 breast
HCT-116 colon = tested on: HCT-116 colon
HCC-2998 colon = tested on: HCC-2998 colon
KM12 colon = tested on: KM12 colon
BT-549 breast = tested on: BT-549 breast

Row | SMILES | growth (T-47D breast) | growth (MDA-MB-435 melanoma) | growth (SW-620 colon) | growth (MCF7 breast) | growth (HCT-116 colon) | growth (HCC-2998 colon) | growth (KM12 colon) | growth (BT-549 breast) [%]
1 | COc1cc2nc(N3CCCC3)nc(NCC3CCCCC3)c2cc1OC | -49.9% (active) | -72.3% (active) | -41.6% (active) | -78.8% (active) | -65.2% (active) | -60.1% (active) | 75.4% | 
2 | Cc1cc2nc(NC(=O)CN3CCN(CCN4C(=O)c5cccc6cccc(c56)C4=O)CC3)sc2cc1C | 83.9% |  | 96% | 74.8% | 74.7% | 101% | 92.5% | 86.1
3 | C=C1C(=O)O[C@H]2[C@H]1CC/C(C=Nc1ccc(C(F)(F)F)cc1N)=C\CC[C@@]1(C)O[C@@H]21 | 14.8% |  | -32% (active) | 10.7% | -77.1% (active) |  | 20.3% | 16.3
4 | CC(=O)NCC1c2c(n(C)c3c(Cl)c(Cl)ccc23)C(=O)NC1(C)C (centres undefined) | 98.5% |  | 113% | 92.1% | 94.8% | 93% | 118% | 102
5 | CCN(CC)S(=O)(=O)c1ccc(OC)c(NC(=O)c2[nH]c(C)c3c2CCCCC3=O)c1 | 16.6% |  | 67% | 19% | 33.7% | 42.3% | 47.9% | 59.8
6 | CCOc1cc2c(cc1OCC)C(c1cc(OC)c(O)cc1Cl)NCC2 (centres undefined) | 85.4% | 77.5% | 99.3% | 93.5% | 76.3% | 63.2% | 88.9% | 
7 | Nc1ccc(-c2cc3c(Nc4ccc(Oc5cccc(C(F)(F)F)c5)c(Cl)c4)ncnc3s2)cc1 | 43.8% |  | 101% | 34.7% | 67.9% | 69% | 44.5% | 73
8 | Clc1ccc2c(NCCNc3nc(N4CCCCC4)nc4ccccc34)ccnc2c1 | -29.7% (active) | -66.4% (active) | -36.6% (active) | 14.5% | -25.4% (active) | 10.6% | 7.18% (active) | 
9 | CC1=C/C(=C(\c2ccc(N(C)C)cc2)c2ccc([N+](C)(C)C)cc2)C=CC1=[N+](C)C | 52.2% | 78.4% | 66.5% | 59.9% | 36.1% | 77.3% | 61.4% | 
10 | O=C(COc1cccc(/C=C2\COc3ccc(Cl)cc3C2=O)c1)c1ccc(Cl)cc1 | 71.9% |  | 51% | 0.286% (active) | 31.1% |  | 77.1% | 84.7
11 | O=C1c2ccccc2OC=C(c2ccccc2)N1CCCCNc1ccc(S(=O)(=O)Nc2ncccn2)cc1 | 88.8% |  | 99.3% | 93.7% | 96.1% |  | 97.5% | 100
12 | COCCNc1ccc2c3c(cccc13)C(=O)N(CCN(C)C)C2=O | -10.9% (active) |  | 24.5% | -16.5% (active) | 10.9% | 28.6% | 24.9% | 17.7
13 | CC1(C)CC[C@]2(C(=O)Nc3ccccn3)CC[C@]3(C)C(=CC[C@@H]4[C@@]5(C)C/C(=C/c6cccnc6)C(=O)C(C)(C)[C@@H]5CC[C@]43C)[C@H]2C1 | 12.8% | 38.3% | 33.9% | 11.4% | 11.4% | 40.4% | 40.1% | 
14 | NC(=O)c1cc(Cl)ccc1NC(=O)/C=C/c1ccccc1 | 14.9% | -13.3% (active) | 26.1% | 10.9% | 29.2% | 60.1% | 9.48% (active) | 
15 | CCCN1CCN(c2ccc3nc(-c4ccc5nc(-c6ccc(OCC)cc6)[nH]c5c4)[nH]c3c2)CC1 | 47.2% |  | -83.7% (active) | -69.7% (active) | -89.8% (active) |  | 42.8% | 71.2
16 | CN1CCN(CCCOc2cccc3nc(Nc4ccc(Cl)c(F)c4)ccc23)CC1 | 38.5% | 25.3% | -34.1% (active) | -43.1% (active) | 31.6% | 55.2% | -34.7% (active) | 
17 | C=CCSSC1N=CNc2nc[nH]c21 (centres undefined) | 22.8% |  | 35.8% | 4.28% (active) | 14.5% | 44.2% | 52.5% | 47
18 | CCc1nnc(CNc2ccc(Cl)cc2)o1 | 93.9% | 101% | 97.7% | 91.3% | 96.1% | 97.6% | 101% | 
19 | C=C1c2nc3ccccc3n2C=C(c2ccc(OC)cc2)N1Cc1ccccc1 | 59.9% | 95.1% | 88.7% | 86.3% | 73.7% | 82.1% | 98.5% | 
20 | CN(C)c1ccc(N=Nc2ccc(Br)cn2)c(O)c1 | 30.2% |  | 26.1% | 10.4% | 25.5% | 34.3% | 26.7% | 38.2
21 | Cc1[nH]c(-c2ccc3cc[nH]c3c2)c2c1C(=O)CCCC2 | 32.1% |  | 73.9% | 19.5% |  | 57.7% | 47.8% | 68.3
22 | O=C(O)c1ccc(N=CC(=O)c2ccc(-c3ccccc3)cc2)cc1 | 100% | 103% | 93.3% | 97.6% | 97.9% | 96.7% | 102% | 
23 | Cc1cc(C)nc(SC2=C(Nc3ccc(O)cc3)C(=O)N(Cc3ccccc3)C2=O)n1 | 45% [40 µM] | 80.1% [40 µM] | 113% [40 µM] | 77.1% [40 µM] | 95.4% [40 µM] |  | 103% [40 µM] | 
24 | FC(F)(F)c1nc2c(NCc3ccc(-c4ccccc4)cc3)cccc2[nH]1 |  | 93.5% | 75.3% | 87% | 74.1% | 107% | 80.5% | 91.2
25 | N#Cc1cnn(-c2nc3c(Cl)cccc3s2)c1N |  | 87.1% | 94.7% | 68.1% |  | 91.1% | 88.7% | 90.4
26 | N#C/C(=C\c1ccc(-c2ccc(Cl)c(Cl)c2)o1)c1nc(-c2ccco2)cs1 | -21.3% (active) | 103% | 103% | 12.5% | 97.9% |  | 50.6% | 
27 | CCOC(=O)c1sc(Nc2ccc(Cl)cc2)nc1C | 6.67% (active) | 23.1% | 28.2% | 13% | 5.31% (active) |  | -1.62% (active) | 
28 | c1ccc2[nH]c(-c3ccc(Nc4nc(N5CCCC5)nc5[nH]ncc45)cc3)nc2c1 | -52.6% (active) | -76.6% (active) | -64.1% (active) | -21.5% (active) | -71.8% (active) |  | -32.6% (active) | 
29 | CCOc1cc2ncc(C#N)c(Nc3ccc(F)c(Cl)c3)c2cc1NC(=O)CC1CCSS1 (centres undefined) | -48.4% (active) | -92.1% (active) | -49% (active) | -34.7% (active) | -61.7% (active) | -74% (active) | -77.6% (active) | 
30 | O=C(CCCCC(=O)N/N=C\c1ccccc1O)N/N=C\c1ccccc1O | 35.5% |  | 34.2% | 27.5% | 25.5% | 21.4% | 33.6% | 
